# Source: PubChem (Broad Institute)
# Most compounds without a hit are left out; they make up all but 2.1% or so of the library.
# CASP6 VEID inh – human caspase-6 inhibitors, primary screen, biochemical, VEID-R110 fluorescence, single point, set 2; hit rate 0.53% among 350,000; P55212; inhibition, % at 12.5 µM; AID 686996, 2013; purified caspase-6, Z-VEID-R110 cleavage fluorescence;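 active = mean inhibition across replicates at least about 35%, with every replicate also reaching that limit, limit read from the data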;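 note: 0% = median of neutral control wells and 100% = no fluorescence left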
# SIRT5 block – SIRT5 desuccinylase inhibitors, primary screen, biochemical, fluorescence imaging, single point, set 5. NAD-dependent protein deacylase sirtuin-5, mitochondrial (Homo sapiens), Q9NXA8. Purified SirT5, succinyl-peptide AMC, trypsin-coupled fluorescence. inhibition, % at 15 µM. hit rate 1.1% among 330,000. AID 652115, 2013; in the data active = inhibition above about 15%
# Target sequence (Q9NXA8 whole entry, looked up): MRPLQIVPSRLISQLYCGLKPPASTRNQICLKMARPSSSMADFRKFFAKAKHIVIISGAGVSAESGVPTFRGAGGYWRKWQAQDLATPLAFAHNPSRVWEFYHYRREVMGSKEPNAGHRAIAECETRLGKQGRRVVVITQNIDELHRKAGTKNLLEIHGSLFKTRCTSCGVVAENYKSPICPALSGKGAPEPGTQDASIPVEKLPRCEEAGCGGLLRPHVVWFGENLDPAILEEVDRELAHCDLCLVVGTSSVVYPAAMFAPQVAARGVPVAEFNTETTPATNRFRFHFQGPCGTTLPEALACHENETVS
# PfHsp90 yeast 2 – growth inhibition of PfHsp90-expressing yeast, primary screen, antimalarial PfHsp90 inhibitor project, S. cerevisiae, BacTiter-Glo luminescence, single point, set 2; BacTiter-Glo ATP, 48 h; yeast lacking PDR1 and PDR3 efflux regulators; inhibition, % at 9.4 µM; hit rate 0.32% among 310,000; AID 504621, 2011;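 active = every replicate shows inhibition above about 80%, whatever the replicate mean, limit read from the data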;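 note: 0% = DMSO neutral controls and 100% = 20 µM radicicol positive controls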
# ARNT TACC3 PPI – disruptors of ARNT/TACC3 protein interaction, primary screen, biochemical, AlphaScreen, single concentration | Transforming acidic coiled-coil-containing protein 3 (Homo sapiens), Q9Y6A5 | AlphaScreen His-ARNT PAS-B/GST-TACC3 binding, luminescence; TACC3 fragment carries E629A point mutation | inhibition, % at 9.99 µM | hit rate 0.66% among 390,000;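 active = mean inhibition of replicates at least 50% and at least half of replicates each reaching 50%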;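 note: 0% = complete ARNT plus TACC3 wells and 100% = ARNT alone without TACC3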
# NSD2 HMT inh – NSD2 histone methyltransferase inhibitors, primary screen, biochemical, AlphaScreen, single concentration, set 2. Histone-lysine N-methyltransferase NSD2 (Homo sapiens), O96028. hit rate 0.54% among 310,000. inhibition, % at 12.5 µM. NSD2 peptide methylation, 120 min; in the data active = inhibition above about 50%
# AlphaScreen ctr – AlphaScreen signal interference compounds, dose response, artefact control for ARNT-TACC3 interaction inhibitor project, biochemical, luminescence, cherry-pick; His-ARNT PASB-GST AlphaScreen artifact counter-screen; hit rate 50% among 1,200; shares compounds with ARNT TACC3 PPI; AC50, µM (titrated, usually from 68 µM), inactives show top-dose activity change, negative = signal decrease;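 active = every separate test run was called active for a drop in luminescence, with AC50 within twice the top valid dose, actives reach about 71 µM in these data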
# * hit, by the source's call; / = not tested or not shown; + = active, no number; [ ] = another dose, or the depositor's remark.
SMILES,CASP6 VEID inh,SIRT5 block,PfHsp90 yeast 2,ARNT TACC3 PPI,NSD2 HMT inh,AlphaScreen ctr
COc1ccccc1C#Cc1ccc2c(c1)O[C@@H](CN(C)Cc1ccccc1)[C@H](C)CN([C@@H](C)CO)S2(=O)=O,2,-8,/,0,/,/
CCC(=O)c1ccc(OCC(=O)OCC(=O)c2c(N)n(C)c(=O)n(C)c2=O)cc1,-1,-3,-15,-3,-1,/
COc1ccc(OC)c(-n2nnnc2SCC(=O)Nc2ccccc2OC)c1,-2,-7,9,+,-3,-15%
Cc1c(CCC(=O)O)c(=O)oc2c(C)c3occ(-c4ccc(Br)cc4)c3cc12,24,10,-6,56*,1,52µM*
Cc1ccc(C)c(N=Nc2ccc(O)c3ncccc23)c1,/,/,2,23,2,/
CC(C)(C)CCNC(=O)c1cc(-c2ccccc2)on1,/,/,/,/,/,68µM*
C[C@@H]1CCCCO[C@@H](CN(C)S(=O)(=O)c2ccc(F)cc2)[C@@H](C)CN([C@@H](C)CO)C(=O)c2cc(NC(=O)Cc3ccccc3)ccc2O1,/,/,/,-2,/,/
CCCN(C)C[C@H]1OCCCC[C@H](C)Oc2ccc(NC(=O)Cc3ccccc3)cc2C(=O)N([C@@H](C)CO)C[C@H]1C,-1,-10,/,22,/,/
Cc1ccccc1-c1cnc2c(c1)C(=O)N([C@H](C)CO)C[C@@H](C)[C@@H](CN(C)C(=O)c1ccncc1)O2,0,-4,/,4,/,/
O=C(CN1CCCCCC1)Nc1ccccc1[N+](=O)[O-],0,1,-12,51*,5,-11%
Cc1ccc(S(=O)(=O)N2C[C@@H]3CCCC[C@@H]3[C@@H](C)[C@H]2c2cn(Cc3ccccc3)c3ccccc23)cc1,-1,-3,-11,-5,/,/
CO[C@@H]1CN(C)C(=O)c2cc(NC(=O)c3ccccc3)ccc2OC[C@@H](C)N(C(=O)C2CC2)C[C@H]1C,-3,5,/,12*,/,2%[38 µM]
COc1ccccc1C(=O)Nc1ccccc1N1CCCCC1,1,-8,-63,14*,-4,5%
O=C(Nc1ccccc1C(F)(F)F)c1ncn[nH]1,-5,7,23,59*,-21,-28%
CC(C)c1cn(CC[C@H]2CC[C@@H](NC(=O)C3CCCCC3)[C@@H](CO)O2)nn1,1,0,/,-11,/,/
CCOc1ccccc1Nc1nc(N)nc(CN(C)C2CCCCC2)n1,-1,0,-11,63*,-1,-16%
CNC[C@@H]1Oc2cc(C#CCC(C)C)ccc2S(=O)(=O)N([C@H](C)CO)C[C@H]1C,-4,9,/,0,/,/
CO[C@H]1CN(C)C(=O)c2cc(NC(=O)Nc3ccccc3)ccc2OC[C@H](C)N(C(C)=O)C[C@H]1C,-3,1,/,-4,/,/
CO[C@H]1CN(C)C(=O)c2cc(NC(=O)NC3CCCCC3)ccc2OC[C@H](C)N(CC2CC2)C[C@@H]1C,-1,6,/,57*,/,-3%[42 µM]
CCN(CC)CCCN(Cc1cc2cc3c(cc2[nH]c1=O)OCO3)C(=S)NCCOC,14,-5,15,-23,27,/
C[C@H]1CN([C@@H](C)CO)C(=O)Cc2cc(NS(=O)(=O)c3ccccc3)ccc2O[C@H]1CN(C)CC1CCCCC1,4,2,/,-16,/,/
C#CCOCCOCCOCCNc1nc(N2CCN(C(=O)[C@H](CCCCN)n3cc([C@@H](N)CC(N)=O)nn3)CC2)nc(N2CCN(C(=O)[C@H](CCCCN)n3cc([C@@H](N)CC(N)=O)nn3)CC2)n1,-327,-7,31,60*,/,-3%
COCC(=O)Nc1ccc2c(c1)[C@@H]1C[C@H](CC(=O)N[C@@H](C)c3ccccc3)O[C@@H](CO)[C@@H]1O2,-4,1,/,4,/,/
O=C(C[C@H]1C[C@H]2c3cc(NC(=O)NC4CCCCC4)ccc3O[C@H]2[C@H](CO)O1)NCc1ccccc1,-1,4,/,+,/,1%[38 µM]
O=C1C(Nc2ccccc2)=C/C(=N/S(=O)(=O)c2cccs2)c2ccccc21,/,/,-6,-6,/,/
CCCOc1ccc(/C=N/Nc2cc(N3CCOCC3)ncn2)c(O)c1,2,-4,-17,58*,1,-27%
COc1ccc(S(=O)(=O)Nc2ccc3c(c2)C(=O)N([C@H](C)CO)C[C@@H](C)[C@H](CN(C)Cc2ccc(Oc4ccccc4)cc2)O3)cc1,-3,22*,/,21,/,/
C[C@@H]1CN([C@H](C)CO)C(=O)c2cc(-c3ccc(F)cc3)cnc2O[C@H]1CN(C)C(=O)C1CCC1,1,-5,/,-6,/,/
C[C@H]1CN([C@@H](C)CO)C(=O)c2cccc(NC(=O)CCCCCC(=O)Nc3ccccc3N)c2O[C@H]1CN(C)C(=O)NC1CCCCC1,-1,3,/,/,/,/
Clc1cccc(CNc2nc(-c3ccccn3)nnc2-c2ccccc2)c1,/,/,/,/,-3,2.2µM*
